The sample as a whole holds a higher share of hits than the screen did.
Dicer processing: blocks human Dicer maturation of pre-miR-21; z-score at 25 µM; AID 1347074; Q9UPY3; 47,000 compounds, 6% hits; cat-ELCCA pre-miR-21 Dicer processing, chemiluminescence; active compounds read high; in the data active means z-score above about 3, passing the limit was not always enough;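 further: higher signal means more uncleaved substrate so more Dicer inhibition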
Target sequence (Q9UPY3 whole entry, looked up): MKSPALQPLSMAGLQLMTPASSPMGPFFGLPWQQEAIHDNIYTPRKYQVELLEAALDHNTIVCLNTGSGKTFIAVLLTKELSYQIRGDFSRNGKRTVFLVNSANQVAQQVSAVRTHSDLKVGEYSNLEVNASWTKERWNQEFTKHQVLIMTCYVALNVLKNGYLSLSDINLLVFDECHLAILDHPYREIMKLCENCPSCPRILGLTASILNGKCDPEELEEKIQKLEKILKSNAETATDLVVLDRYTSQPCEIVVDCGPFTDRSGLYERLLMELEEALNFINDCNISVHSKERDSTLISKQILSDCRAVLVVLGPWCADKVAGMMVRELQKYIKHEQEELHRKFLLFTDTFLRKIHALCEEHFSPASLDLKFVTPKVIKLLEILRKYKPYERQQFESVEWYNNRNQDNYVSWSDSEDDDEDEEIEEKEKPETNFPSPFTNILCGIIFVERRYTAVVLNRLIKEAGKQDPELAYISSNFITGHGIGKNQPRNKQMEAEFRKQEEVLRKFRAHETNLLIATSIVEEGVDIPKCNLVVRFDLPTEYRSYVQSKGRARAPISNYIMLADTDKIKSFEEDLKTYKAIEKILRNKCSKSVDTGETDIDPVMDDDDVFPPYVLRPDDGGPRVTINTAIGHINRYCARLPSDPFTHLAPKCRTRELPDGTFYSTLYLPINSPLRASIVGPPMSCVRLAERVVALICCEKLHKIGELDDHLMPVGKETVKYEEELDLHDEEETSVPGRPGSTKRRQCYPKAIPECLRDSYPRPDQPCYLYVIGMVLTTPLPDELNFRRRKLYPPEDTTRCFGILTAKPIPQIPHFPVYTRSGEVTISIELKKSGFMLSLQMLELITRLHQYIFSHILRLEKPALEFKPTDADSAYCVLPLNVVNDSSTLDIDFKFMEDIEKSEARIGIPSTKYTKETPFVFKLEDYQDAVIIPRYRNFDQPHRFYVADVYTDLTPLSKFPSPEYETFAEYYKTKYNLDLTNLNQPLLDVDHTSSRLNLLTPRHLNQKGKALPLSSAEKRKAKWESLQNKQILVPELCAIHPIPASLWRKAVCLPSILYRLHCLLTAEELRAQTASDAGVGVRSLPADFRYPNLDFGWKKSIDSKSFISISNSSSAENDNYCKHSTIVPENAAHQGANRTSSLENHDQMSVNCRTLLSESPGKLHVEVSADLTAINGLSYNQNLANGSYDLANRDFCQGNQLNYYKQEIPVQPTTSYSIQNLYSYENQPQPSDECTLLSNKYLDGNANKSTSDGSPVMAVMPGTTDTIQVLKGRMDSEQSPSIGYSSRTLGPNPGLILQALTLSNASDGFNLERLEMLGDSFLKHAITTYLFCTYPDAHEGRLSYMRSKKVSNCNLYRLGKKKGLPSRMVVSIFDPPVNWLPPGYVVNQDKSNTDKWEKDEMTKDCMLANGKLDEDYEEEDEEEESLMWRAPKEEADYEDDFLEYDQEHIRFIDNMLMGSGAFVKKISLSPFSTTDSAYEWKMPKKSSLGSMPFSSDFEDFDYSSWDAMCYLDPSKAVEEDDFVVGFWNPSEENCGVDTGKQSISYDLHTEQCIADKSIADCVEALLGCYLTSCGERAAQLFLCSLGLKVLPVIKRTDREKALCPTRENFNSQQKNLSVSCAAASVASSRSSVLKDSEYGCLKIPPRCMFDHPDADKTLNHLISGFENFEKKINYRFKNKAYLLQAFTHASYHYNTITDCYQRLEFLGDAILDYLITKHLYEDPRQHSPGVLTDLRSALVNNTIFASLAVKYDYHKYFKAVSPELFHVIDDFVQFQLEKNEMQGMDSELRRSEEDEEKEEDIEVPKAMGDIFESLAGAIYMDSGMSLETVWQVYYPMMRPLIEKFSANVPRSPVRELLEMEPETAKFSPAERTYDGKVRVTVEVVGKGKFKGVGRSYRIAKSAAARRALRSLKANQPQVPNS
Large screens that a line does not name were inactive.

O=C1NC(=S)S/C1=C/c1ccc(Sc2ccc(Cl)cc2)c([N+](=O)[O-])c1	Dicer processing 5.2
CSc1scc(-c2cccs2)c1C#N	none
CCOc1ccc(C(=O)CC2(O)C(=O)Nc3ccccc32)cc1 (stereo not drawn)	Dicer processing 3.4
CSC(SC)=C(C#N)S(=O)(=O)c1ccc(Cl)cc1	Dicer processing 3.2
COCCNC(=O)c1cnn2c1NC(c1ccc(Br)cc1)CC2C(F)(F)F (stereo not drawn)	Dicer processing 4.28
CN(CCc1ccccn1)Cc1ccc(F)cc1	none
Cc1ccc2nc(-c3ccc(NC(=O)C(c4ccccc4)C4CCCC4)cc3)sc2c1 (stereo not drawn)	none
CCCCN1C(=O)c2cccc3cc([N+](=O)[O-])cc(c23)C1=O	none
O=C(Cn1nnc(-c2ccccc2Oc2ccc(Cl)cc2Cl)n1)NNC(=S)Nc1cc(Cl)cc(Cl)c1	Dicer processing 6.3
CC1=C(C(=O)OCCc2ccccc2)C(c2ccccc2Br)C2=C(CCCC2=O)N1 (stereo not drawn)	none
Cc1n(CC(O)COc2cccc(Cl)c2)c2ccccc2[n+]1C (stereo not drawn)	none
Cc1n[nH]c(C)c1Sc1nnnn1-c1ccccc1	none
CCCCNC(=O)c1nn2c(c1Cl)NC(c1cccs1)CC2C(F)(F)F (stereo not drawn)	none
O=C(NNc1ccc(F)cc1)c1cc(OCC(F)(F)F)nc(OCC(F)(F)F)c1	none
CC(=O)c1ccc(OCc2ccccc2)c(C)c1OC(=O)c1ccc(Cl)c(Cl)c1	none
O=C(c1cccc(Cl)c1)N(Cc1cccs1)C1CCS(=O)(=O)C1 (stereo not drawn)	none
O=C(CSc1nnc(-c2ccco2)c(-c2ccco2)n1)Nc1cnc2ccccc2c1	none
O=C(O)C1CCN(c2ncnc3scc(-c4ccccc4)c23)CC1	none
N#Cc1c(OCC(F)(F)F)ccc(S(=O)(=O)Oc2ccc([N+](=O)[O-])cc2)c1OCC(F)(F)F	none
CN1C/C(=C\c2ccccc2)C(=O)/C(=C/c2ccccc2)C1	none
CN(C)CCCNc1ccc([N+](=O)[O-])c(N2CCOCC2)c1C#N	none
O=C(Nc1cccc(-c2nc3ncccc3o2)c1)c1ccc([N+](=O)[O-])o1	none
N#C/C(=C\c1cccc(Cl)c1Cl)c1nc2ccccc2s1	none
S=c1[nH]c2c(Cl)cc(Cl)cc2s1	none
Clc1ccc(CN2CCN(Cc3ccco3)CC2)cc1	none
CCOC(=O)c1c(N)nc(SC)n1-c1ccc(C(C)C)cc1	none
CC(C)C(=O)N(c1ccc2oc(=O)sc2c1)S(=O)(=O)c1cccs1	none
O=S1(=O)CCC(S(=O)(=O)N2CCCCC2)C1 (stereo not drawn)	none
c1ccc(-c2ccc(-c3cnc(-c4ccncc4)s3)cc2)cc1	Dicer processing 3.1
CN(C)CCNC(=O)c1cc2ccccc2[nH]1	none
COc1ccc(NC2=CC(=O)CC(C)(C)C2)c(OC)c1	none
O=C(c1nn2c(c1Cl)NC(c1ccc(Br)cc1)CC2C(F)(F)F)N1CCCCC1 (stereo not drawn)	none
Cc1ccccc1-c1nc2cc(NCc3cccs3)ccc2o1	Dicer processing 8.2
COc1ccc(C2=Nn3c(COc4cc(C)ccc4Cl)nnc3SC2)cc1	none
COC(=O)C1=C(C(=O)c2ccccc2)C(c2ccccc2OC)n2nnnc2N1 (stereo not drawn)	none
COc1ccc(C2Nc3c(C)cc(C)cc3-c3cc(C)nn32)cc1OC (stereo not drawn)	none
CCc1ccc(CN(C(=O)c2oc3ccccc3c2C)C2CCS(=O)(=O)C2)cc1 (stereo not drawn)	Dicer processing 3.6
CC1=CC(C)C2(CO)COC(c3ccc(O)cc3)C1C2C (stereo not drawn)	Dicer processing 3.9
COc1ccc(CCN2C(=O)C(Oc3ccccc3)C2c2ccc3c(c2)OCO3)cc1 (stereo not drawn)	Dicer processing 3.4
CC(=O)c1cc(-c2ccc(Cl)cc2)oc1C	none
O=C(NNc1ncccc1-n1cccc1)Nc1ccc(Cl)cc1	none
COC(=O)c1sc(C(C)(C)C)cc1NS(=O)(=O)c1ccc(OC)cc1	none
CC(C)(C)OC(=O)N[C@@H](Cc1ccccc1)C(=O)NN	none
COc1ccc(CCNC(=O)C(Sc2ccccc2N)c2ccccc2)cc1OC (stereo not drawn)	none
CCO/C=C(\C#N)S(=O)(=O)c1ccc(Cl)cc1	none
CC1(C)Cc2nc3sc4c(NCc5ccccc5)ncnc4c3cc2CO1	none
COc1cc(/C=N/NC(=O)c2sc(=S)n(C)c2N)ccc1O	Dicer processing 3.8
COc1ccc(CN2CCN(Cc3c[nH]c4ccccc34)CC2)c(OC)c1	none
CCOC(=O)Cc1nnc2c(Nc3ccccc3Cl)nc3nonc3n12	none
CSc1cc(C(F)(F)F)c(C(=O)Nc2cccc(C)c2C)cn1	none
O=C(CSc1nc2ccccc2nc1N1CCOCC1)Nc1ccccc1F	none
CC12CN3CC(C)(CN(C1)C3c1ccc(F)cc1)C2 (stereo not drawn)	none
Oc1cccc(N2Cc3ccccc3C2)c1	Dicer processing 4.4
CCOC(=O)c1c(C)n(-c2ccccc2)c2ccc(OC(=O)c3cccnc3SCC)cc12	none
COc1ccc(C2Nc3ccc(C)cc3-c3cc(C)nn32)cc1 (stereo not drawn)	none
Cc1cc(C)c2c(n1)sc1c(N3CCN(c4ccccc4)CC3)ncnc12	none
O=[N+]([O-])c1ccc(Cn2ccnc2-c2ccc(C(F)(F)F)cc2)cc1	none
O=c1c2cnn(-c3ccccc3)c2nnn1/N=C/c1ccc([N+](=O)[O-])cc1	Dicer processing 3.3
O=C(O)Cn1c(SCc2ccccc2)nc2ccccc21	none
CCOc1ccc(S(=O)(=O)n2c(C)nc3ccccc32)c2ccccc12	none
O=C(c1c2oc(-c3ccccc3)ccc-2c2ccccc12)C(F)(F)F	none
CCOC(=O)NC(NCCc1ccc(OC)cc1)(C(F)(F)F)C(F)(F)F	none
